# Measured values: PubChem BioAssay (EPA / NIEHS)
# Several values for one entry are separate records, joined by “and”; a condition that tells them apart may be missing. Equal entries are not always repeated. Activity calls are given as the source filed them. The calls were made as follows: active = hit-call score of the fitted dose curve at least 0.9, where 1 is the maximum; inactive = score below 0.9.
# Test: IUF_NPC1a_proliferation_area_72hr: Leibniz Research Institute for Environmental Medicine (IUF) 72-hour Neural Progenitor Cell Proliferation Area Assay (NPC1a) (AID 2284208)
# Outline: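 Proliferation is scored as sphere area gain in primary human fetal neural progenitors treated for 72 h in EGF/FGF-containing medium. Viability, LDH and BrdU readouts come from the same wells.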
Compound,outcome,AC50
O=P(Oc1ccccc1)(Oc1ccccc1)Oc1ccccc1,inactive,–
CCCCC(CC)COP(=O)(Oc1ccccc1)Oc1ccccc1 (centres undefined),inactive,–
O=S1(=O)OCC2C(CO1)C1(Cl)C(Cl)=C(Cl)C2(Cl)C1(Cl)Cl (centres undefined),inactive,–
O=C(O)C(F)(OC(F)(F)C(F)(F)C(F)(F)F)C(F)(F)F (centres undefined),inactive,–
CC(C)(C)c1ccccc1OP(=O)(Oc1ccccc1)Oc1ccccc1,inactive,–
CO/N=C(/C(=O)OC)c1ccccc1COc1ccccc1C,–,31.6 µM (active)
CCOP(=S)(OCC)SCSCC,inactive,–
CCOc1ccc(C(C)(C)COCc2cccc(Oc3ccccc3)c2)cc1,inactive,–
CCCCOCCOP(=O)(OCCOCCCC)OCCOCCCC,inactive,–

# Test: IUF_NPC1_viability_72hr: Viability Assessment at 72 hours in the Leibniz Research Institute for Environmental Medicine (IUF) Neural Progenitor Cell Proliferation Assay (NPC1) (AID 2284209)
# Outline: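 Spheres of primary human neural progenitors were plated singly in proliferation medium and treated for 72 h. Mitochondrial reduction of resazurin was then measured by fluorescence and analysed against DMSO controls.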
row,Compound,outcome
1,O=P(Oc1ccccc1)(Oc1ccccc1)Oc1ccccc1,inactive
2,CCCCC(CC)COP(=O)(Oc1ccccc1)Oc1ccccc1 (centres undefined),inactive
3,O=S1(=O)OCC2C(CO1)C1(Cl)C(Cl)=C(Cl)C2(Cl)C1(Cl)Cl (centres undefined),inactive
4,O=C(O)C(F)(OC(F)(F)C(F)(F)C(F)(F)F)C(F)(F)F (centres undefined),inactive
5,CC(C)(C)c1ccccc1OP(=O)(Oc1ccccc1)Oc1ccccc1,inactive
6,CO/N=C(/C(=O)OC)c1ccccc1COc1ccccc1C,inactive
7,CCOP(=S)(OCC)SCSCC,inactive
8,CCOc1ccc(C(C)(C)COCc2cccc(Oc3ccccc3)c2)cc1,inactive
9,CCCCOCCOP(=O)(OCCOCCCC)OCCOCCCC,inactive

# Test: CCTE_Mundy_HCI_Cortical_Synap_Neur_Matur_NeuriteSpotCountPerNeuriteLength: CCTE's Synaptogenesis and Neurite Maturation Assay in rat cortical cells for Neurite Spot Count per Neurite Length, Mundy Lab (AID 2284210)
# Outline: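 Neurite-associated synapse density (synaptophysin puncta per unit neurite length) is measured by fluorescence high-content imaging in rat cortical cultures treated from DIV 7 and fixed at DIV 12, with DMSO as negative control.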
Compound,outcome,AC50
CCCCC(CC)COP(=O)(Oc1ccccc1)Oc1ccccc1 (centres undefined),inactive,–
O=C(O)C(F)(OC(F)(F)C(F)(F)C(F)(F)F)C(F)(F)F (centres undefined),inactive,–
O=P1(N(CCCl)CCCl)NCCCO1 (centres undefined),inactive,–
CC(C)(C)c1ccccc1OP(=O)(Oc1ccccc1)Oc1ccccc1,inactive,–
CO/N=C(/C(=O)OC)c1ccccc1COc1ccccc1C,–,3.36 µM (active)
CCC1(c2ccccc2)C(=O)N=C(O)NC1=O (centres undefined),inactive,–
CCOP(=S)(OCC)SCSCC,–,50 µM (active) and 67.2 µM (active)
CCOc1ccc(C(C)(C)COCc2cccc(Oc3ccccc3)c2)cc1,–,23.7 µM (active)

# Test: CCTE_Mundy_HCI_Cortical_Synap_Neur_Matur_BPCount: CCTE's Synaptogenesis and Neurite Maturation Assay in rat cortical cells for Branch Point Count, Mundy Lab (AID 2284211)
# Outline: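 HCI read-out of branch points from MAP2/synaptophysin/Hoechst immunofluorescence; rat cortical cultures, AraC DIV 5, dosing DIV 7, fixed DIV 12; fit in positive direction vs DMSO baseline.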
Compound,outcome,AC50
CCCCC(CC)COP(=O)(Oc1ccccc1)Oc1ccccc1 (centres undefined),inactive,–
O=C(O)C(F)(OC(F)(F)C(F)(F)C(F)(F)F)C(F)(F)F (centres undefined),inactive,–
O=P1(N(CCCl)CCCl)NCCCO1 (centres undefined),inactive,–
CC(C)(C)c1ccccc1OP(=O)(Oc1ccccc1)Oc1ccccc1,–,2.98 µM (active)
CO/N=C(/C(=O)OC)c1ccccc1COc1ccccc1C,–,5.13 µM (active)
CCC1(c2ccccc2)C(=O)N=C(O)NC1=O (centres undefined),inactive,–
CCOP(=S)(OCC)SCSCC,–,80.7 µM (active) and 50 µM (active)
CCOc1ccc(C(C)(C)COCc2cccc(Oc3ccccc3)c2)cc1,–,26.8 µM (active)
